Test results published in PubChem BioAssay AID504332 (National Center for Advancing Translational Sciences (NCATS), 2011).
Among all 350,000 compounds or so, about 31,000 (8.9%) were called active. Another 15% or so got no clear call; they are omitted. What follows is part of a selection rich in actives, with near analogues and random picks from the rest. A call without a number means that no potency is given here. Unmarked numbers belong to inactive results. The call rests on the fitted dose curve; in most records, active means well fitted inhibition curve with a large enough effect; inconclusive means small, poorly fitted or top-dose-only effect; inactive means no such curve, though single readings can be large or run the other way.

Target: Histone-lysine N-methyltransferase EHMT2 (Homo sapiens) (UniProt Q96KQ7)
Experiment: qHTS Assay for Inhibitors of Histone Lysine Methyltransferase G9a; further: nearly all actives have a fitted effect of over 75% in size
Conditions: G9a H3K9 monomethylation, AlphaScreen, 2 h; series mostly up to 59 µM
Excerpt: Methylated lysines, on the N-terminal tails of histone proteins serve as epigenetic markers to recruit factors that can then modify local chromatin structure to lead to functional consequences. G9a and other members of the SUV39 family of the SET domain-containing superfamily of histone lysine methyltransferases (HMT) have been identified to specifically methylate Lys9 of histone H3 (H3K9). G9a catalyzes the mono- and di-methylation of H3K9 in mammalian euchromatic regions, where the resulting H3K9me2 is indicative of transcriptional repression. […] The inhibition of G9a will result in transcriptional activation and work synergistically with DNA methyltransferase and histone deacetylase inhibitors, to kill cancer cells. This qHTS assay for identification of G9a inhibitors is a chemiluminescence based AlphaScreen (PerkinElmer). Methylation of biotinylated-histone peptide is measured through specific antibody-based detection, in conjunction with streptavidin-coated donor and anti-IgG antibody-coated acceptor beads. The method is particularly well suited for detection of inhibitors acting by the desired histone peptide competitive mechanism and is applicable to testing other HMTs. Although AlphaScreen has significant advantages with its utility in a variety of epigenetic target assays, the primary screening data provided in this deposition should be used with caution due to the prevalence of screening artifacts. An AlphaScreen counterscreen is highly recommended to be run against any putative actives to eliminate non specific artifacts. Alternatively, one can use other AlphaScreen assays in PubChem to filter out promiscuous hits. Quinn et al. A chemiluminescence-based method for identification of histone lysine methyltransferase inhibitors. Mol Biosyst 6(5): 782-8. 2010. PMID: 20567762 [2] Baell,Holloway. New substructure filters for removal of pan assay interference compounds (PAINS) from screening libraries and for their exclusion in bioassays. J Med Chem. 53(7):2719-40. 2010. PMID: 20131845 NIH Molecular Libraries Probe Production Network [MLPCN] NIH Chemical Genomics Center [NCGC] Structural Genomics Consortium (SGC) NIH Grant: 5U54 MH084681-02
To each well of a 1,536w plate, 2ul of HMT enzyme (final 20nM) were added, using a nanoliter dispenser. The G9a- and GLP-inhibitor BIX-01294 (CID: 25150857) are used as an intraplate control, with a 16-point titration in duplicate. A Kalypsys pin-tool transferred 23nl of library compound solution in DMSO to each well. Following a 15 min incubation of enzyme with compounds at room temperature, 1ul mixture of b-H3K9 peptide substrate (final 500nM) and SAM cofactor (final 20uM) were added. Reactions were allowed to proceed at room temperature for 2 hours. Methylated b-H3K9 peptide product was detected with 0.5 ug/mL rabbit polyclonal anti-monomethyl histone H3K9 antibody (Abcam Inc., Cambridge, MA) and 20 ug/mL each streptavidin-coated donor and anti-rabbit IgG acceptor AlphaScreen beads. Antibody and beads were added in a 1ul dispense, for a final volume of 4ul, and plates were incubated, protected from the light, for 10 min at room temperature. Microplates were then read on an EnVision multilabel plate reader using the 1,536 plate HTS AlphaScreen aperture (excitation time 80 ms, measurement time 240 ms).
Potency means the concentration at half of the fitted maximal effect.

Sequence of Histone-lysine N-methyltransferase EHMT2 (Homo sapiens) (Q96KQ7 913-1193 limits assumed): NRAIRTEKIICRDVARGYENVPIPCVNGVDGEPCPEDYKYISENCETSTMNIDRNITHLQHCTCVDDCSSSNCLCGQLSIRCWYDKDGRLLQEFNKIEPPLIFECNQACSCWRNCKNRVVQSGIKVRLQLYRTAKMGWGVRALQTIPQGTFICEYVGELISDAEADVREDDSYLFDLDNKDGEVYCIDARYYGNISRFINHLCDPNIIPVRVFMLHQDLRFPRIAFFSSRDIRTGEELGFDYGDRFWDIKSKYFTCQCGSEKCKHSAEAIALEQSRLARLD

Row | Compound | Potency | activity, negative = inhibition
1 | O=C(CCN1CCN(C/C=C/c2ccccc2)CC1)Nc1cccc(F)c1 | inactive | –
2 | CC(C)c1ccc2oc(-c3cc(NC(=O)c4cccs4)ccc3Cl)nc2c1 | inactive | –
3 | Cn1c(SCc2ccc(F)cc2)nnc1-c1ccncc1 | inactive | –
4 | CCC(CC)C(=O)N1CCN(c2cccc(C)c2C)CC1 | inactive | –
5 | O=Cc1c(Nc2ccccc2Cl)nc2ccccn2c1=O | – | 5.69% [at 0.501 µM]
6 | O=C(CNC(=O)c1ccccc1Br)NCCSc1ccc(Br)cc1 | inactive | –
7 | Cc1ccc(C(=O)N/N=C\c2cc(Br)c(Br)o2)cn1 | 50.1 µM (active) | –
8 | Cc1ccc(C(=O)Nc2ccn(C)n2)cc1 | – | 0.254% [at 12.7 µM]
9 | Cc1ccc(S(=O)(=O)N2CCN(C)CC2)cc1C(=O)NC1CCCCC1 | inactive | –
10 | COc1ccc(-c2cc(C(=O)NCc3cc(OC)c(OC)c(OC)c3)[nH]n2)cc1 | inactive | –
11 | FC(F)(F)c1cccc(Nc2ncnc3ccccc23)c1 | – | 8.16% [at 12.7 µM]
12 | O=C1/C(=C\c2ccsc2)NC(=S)N1c1ccccc1 | 50.1 µM (active) | –
13 | CCCSc1nc2c(c(=O)n(C)c(=O)n2C)n1Cc1ccc(C)cc1 | inactive | –
14 | CCN(C(=O)CSc1nnnn1-c1ccccc1OC)C1CCS(=O)(=O)C1 (stereo unspecified) | inactive | –
15 | CCN(C(=O)CSc1nnc(C)n2c1cc1occc12)c1ccccc1 | inactive | –
16 | O=c1oc(/C=C/c2ccccc2)nc2ccccc12 | – | 15% [at 102 µM]
17 | CC(OC(=O)c1cc2ccccc2o1)C(=O)Nc1ccc(N2CCOCC2)cc1 (stereo unspecified) | – | -43.1% [at 12.7 µM]
18 | Brc1ccc2c(c1)NC(c1cccnc1)=NC(c1ccccc1)=N2 | inactive | –
19 | CCOc1cc(C(=O)OCC(=O)Nc2cccc(C)c2)ccc1OCC(=O)N1CCOCC1 | inactive | –
20 | Brc1ccc(OCCn2ccnc2)cc1 | inactive | –
21 | CC(/C=N/NC(=O)c1ccncc1)=C\c1ccco1 | inactive | –
22 | CCOCCCNC(=O)c1c(NC(=O)c2nc(SC)ncc2Cl)sc2c1CCCC2 | inactive | –
23 | CN(CCc1ccccn1)C1CCCN(S(=O)(=O)c2ccccc2Cl)C1 (stereo unspecified) | – | -5.52% [at 102 µM]
24 | CC(=O)c1c(C)[nH]c(=S)c(C#N)c1-c1ccc(F)cc1 | 1.41 µM (active) | –

Row | Compound | Potency | activity, negative = inhibition
25 | Cc1ccc(SCC(=O)Nc2ccc3oc(-c4ccccc4C)nc3c2)cc1 | inactive | –
26 | COCCNC(=O)c1ccc2c(c1)N=C(C)c1cc(C)ccc1S2 | inactive | –
27 | COC(=O)c1ccc(C(=O)NC2CC(C)(C)Cc3c2cnn3-c2ccc(F)cc2)nc1 (stereo unspecified) | inactive | –
28 | CCOC(=O)c1nc(-c2ccc3c(c2)OCO3)[nH]c1C | inactive | –
29 | CC1(C)Cc2c(sc(NC(=O)C(=O)NCC3CCCO3)c2C(=O)O)CO1 (stereo unspecified) | inactive | –
30 | O=C(CN1c2ccccc2S(=O)(=O)c2ccccc21)Nc1cccc(C(F)(F)F)c1 | inactive | –
31 | Cc1cc(OC(C)C(=O)NC2CC(C)(C)NC(C)(C)C2)c2c(C)cc(=O)oc2c1 (stereo unspecified) | – | 15.6% [at 102 µM]
32 | O=C(Nc1ccc(Cl)cc1)C1c2cccc[n+]2CC(=O)N1Cc1ccc2c(c1)OCO2 (stereo unspecified) | 22.4 µM (active) | –
33 | Cn1c(=O)c2c(nc(Oc3ccc(C#N)cc3)n2Cc2ccc(Cl)cc2Cl)n(C)c1=O | inactive | –
34 | CCOC(=O)N1CCC(N2Cc3cccc(C(=O)Nc4c(C)cccc4CC)c3C2=O)CC1 | – | 11.5% [at 102 µM]
35 | COC(=O)c1cn(C)c2ccc(S(=O)(=O)N3CC(C)CC(C)C3)cc2c1=O (stereo unspecified) | 56.2 µM (active) | –
36 | COc1cccc2sc(N(CCCN(C)C)C(=O)CCS(=O)(=O)c3ccccc3)nc12 | 8.91 µM (active) | –
37 | Cc1ccn2c(=O)c(NC(=O)c3cccc4ccccc34)c(C)nc2c1 | inactive | –
38 | COc1ccc(C(=O)/C=C/c2ccc(OC3CSC3)cc2)cc1 | inactive | –
39 | COc1ccc(N2CCN(S(=O)(=O)c3cc4c5c(c3)C(C)C(=O)N5CCC4)CC2)cc1 (stereo unspecified) | 44.7 µM (active) | –
40 | COc1ccc(OC)c(CNC(=O)Cn2nc(C)c3c(C)n(-c4ccccc4)nc3c2=O)c1 | inactive | –
41 | Cc1ccc(C(=O)Nc2nc(-c3ccccc3)ns2)cc1 | inactive | –
42 | Cc1ccc(-c2cnc(NC(=O)CCC(=O)N(C)Cc3ccccc3)n2C)cc1 | – | -4.41% [at 12.7 µM]
43 | CCCCc1ccc(NS(=O)(=O)c2cccc(C(=O)N3CCCN(C)CC3)c2)cc1 | inactive | –
44 | COC(=O)/C=C\C(=O)Nc1cccc([N+](=O)[O-])c1 | 1.41 µM (active) | –
45 | NS(=O)(=O)c1ccc(CCNc2nc(C(F)(F)F)nc3ccccc23)cc1 | 70.8 µM (active) | –
46 | Cc1ccc(Cl)c(OCC(=O)N2CCc3ccccc3C2)c1 | inactive | –
47 | Cc1ccc(CNC(=O)CCc2c(C)nc3nc(CNC(=O)OC(C)(C)C)nn3c2C)cc1 | inactive | –
48 | CCCCn1cc(S(=O)(=O)c2ccc(OCC)cc2)c(=O)c2cc(OC)c(OC)cc21 | inactive | –

Row | Compound | Potency | activity, negative = inhibition
49 | O=[N+]([O-])c1cc(Br)c(O)c(/C=N/Nc2nc3ccccc3s2)c1 | – | 115% [at 102 µM]
50 | COc1ccc(CNC(=O)C2CC(c3ccc(C(F)(F)F)cc3)=NO2)cc1 (stereo unspecified) | inactive | –
51 | Cn1nnc(NC(=S)NC(=O)c2ccccc2)n1 | 8.91 µM (active) | –
52 | O=C(NC1CCCCC1)c1ccc2c(c1)N(Cc1ccc(Cl)cc1)C(=O)c1ccccc1S2=O (stereo unspecified) | inactive | –
53 | Cc1ccccc1OCC(=O)Nc1ccc(S(=O)(=O)N2CCOCC2)cc1 | inactive | –
54 | O=[N+]([O-])c1cc(S(=O)(=O)N2CCCC2)ccc1NN=C1CCCC1 | inactive | –
55 | Cc1ccccc1C(OCCN(C)C)C1CCCCC1 (stereo unspecified) | 3.16 µM (active) | –
56 | CCOCCCNC(=O)c1cc2c(=O)n3ccccc3nc2s1 | inactive | –
57 | COc1ccccc1CNC(=O)C1CCN(S(=O)(=O)c2ccc3c(c2)CC(C)N3C(=O)C2CC2)CC1 (stereo unspecified) | inactive | –
58 | CC(=O)N1CCc2c(sc(NC(=O)CCS(=O)(=O)c3ccccc3)c2C#N)C1 | inactive | –
59 | COc1cccc(OCc2nnc3n2N=C(c2ccccc2)C(CC(=O)O)S3)c1 (stereo unspecified) | 44.7 µM (active) | –
60 | O=C(COC(=O)c1cc2c(s1)CCCC2)NCc1ccccc1Cl | inactive | –
61 | COc1cccc(/C=C/C(=O)OCC(=O)N2CCCc3ccccc32)c1 | – | 23.6% [at 102 µM]
62 | CC(C)Oc1ccc(S(=O)(=O)N2CCOCC2)cc1NC(=O)C1CSC2(C)CCC(=O)N12 (stereo unspecified) | 44.7 µM (active) | –
63 | CCOC(=O)C(C)n1cnc2sc(C)c(C)c2c1=O (stereo unspecified) | inactive | –
64 | O=C(CCNS(=O)(=O)c1ccc(Br)cc1)NCC1CCCO1 (stereo unspecified) | inactive | –
65 | COc1ccc2c(C)cc(SCC(=O)NCC3CCCO3)nc2c1 (stereo unspecified) | – | 17.7% [at 2.33 µM]
66 | CCN(CC)S(=O)(=O)c1ccc2c(c1)c(=O)c(C(=O)N1CCN(c3cccc(Cl)c3)CC1)cn2C | inactive | –
67 | COC(=O)c1ccc(NC(=S)Nc2cccc(C)n2)cc1 | – | -9.29% [at 12.7 µM]
68 | O=C(CSc1ncc(CO)n1Cc1ccc(Cl)cc1)NCc1ccc(F)cc1 | inactive | –
69 | CCCC1C(=O)N2C(N(C)C)=Nc3ccc(C)cc3N2C1=O (stereo unspecified) | 3.55 µM (active) | –
70 | Cc1cccc(CSc2nc3c(c(=O)n2C)SCC3)c1 | 50.1 µM (active) | –
71 | CC(C)CCN(C(=O)Nc1ccc(Cl)c(Cl)c1)C(C)c1cccs1 (stereo unspecified) | inactive | –
72 | O=C(O)c1ccc(Cn2c(=S)[nH]c3cc(Cl)ccc3c2=O)cc1 | 39.8 µM (active) | –

Row | Compound | Potency | activity, negative = inhibition
73 | COc1ccc(-n2cc(-c3ccccc3)c3c(=S)nc[nH]c32)cc1 | inactive | –
74 | Cc1cccc(C)c1OCC(=O)NC(Cc1c[nH]c2ccccc12)C(=O)O (stereo unspecified) | inactive | –
75 | Cc1ccc2c(c1)-c1c(cnn1CC(=O)Nc1ccccc1C#N)CO2 | inactive | –
76 | Cc1ccc2nc(CNC(=O)c3ccccc3)[nH]c2c1 | inactive | –
77 | O=C(OCC(=O)N1CCCCCC1)c1cnc(Cl)c(Cl)c1 | inactive | –
78 | COc1cccc(OC)c1OCCN1CCN(C(=O)c2ccco2)CC1 | inactive | –
79 | CCN1C(=O)[C@@H]2[C@@H](c3ccc(-c4ccccc4)cc3)N3CCCC[C@@]3(C(=O)OC)[C@@H]2C1=O | – | -6.56% [at 2.33 µM]
80 | O=C(N/N=C/c1cccc(OCc2ccccc2)c1)c1ccc(Br)o1 | inactive | –
81 | CCCCN(Cc1ccccc1)C(=O)C1CCN(Cc2sccc2C)CC1 | 14.1 µM (active) | –
82 | Cc1ccnc(N2C(=O)c3ccccc3C2Nc2ccc3c(c2)OCCO3)c1 (stereo unspecified) | 79.4 µM (active) | –
83 | Cc1cccc(C)c1OCC(O)CN1CCCCC1 (stereo unspecified) | inactive | –
84 | CCOc1[nH]n(-c2ccc(Cl)cc2)c(=O)c1C=Nc1ccc(O)cc1 | inactive | –
85 | CC1=Nc2cc(C(=O)N3CCC(C)CC3)ccc2Sc2ccc(Cl)cc21 | inactive | –
86 | O=C(Nc1ccccc1C(=O)N1CCOCC1)c1ccc(Cl)cc1 | – | -23.7% [at 102 µM]
87 | Cc1nn(-c2ccccc2)c(C)c1NC(=O)COc1ccc(Cl)cc1Cl | inactive | –
88 | CCOc1ccc(OCC)c(NS(=O)(=O)c2ccc3[nH]c(=O)ccc3c2)c1 | inactive | –
89 | CCOc1cccc(=O)c2c(C)n(CC3CCCO3)c(C)c12 (stereo unspecified) | 70.8 µM (active) | –
90 | COc1ccc(OC)c2[nH]c(=O)c(CCNC(=O)C(=O)c3c[nH]c4ccccc34)cc12 | 50.1 µM (active) | –
91 | CC(C)Cn1c(=O)c2ccccc2n2c(CCC(=O)N3CCN(c4cccc(Cl)c4)CC3)nnc12 | inactive | –
92 | O=C(CCCn1c(=O)c2cccn2c2cccnc21)NCc1ccc(F)cc1 | inactive | –
93 | Cc1ccc(NC(=S)N2CCN(c3ncccn3)CC2)cc1C | inactive | –
94 | COc1ccc(-c2noc(CCC(=O)N(C)c3ccccc3C)n2)cc1 | inactive | –
95 | Cc1cc2[nH]ncc2cc1NC(=S)NC(=O)c1ccccc1 | inactive | –
96 | O=C(C1=C(O)C(=O)N(CCOCCO)C1c1ccccn1)c1cccs1 (stereo unspecified) | 28.2 µM (active) | –
